Records with an inconclusive call do not appear. Activity calls are given as the source filed them. Calls come from the whole dose curve; as a rule, active = well fitted inhibition curve with a large enough effect; inconclusive = small, poorly fitted or top-dose-only effect; inactive = flat fitted curve, though single readings scatter.
Target: Luciferin 4-monooxygenase (Photinus pyralis) (UniProt P08659)
Test: qHTS Assay for Inhibitors of Firefly Luciferase from the GSK Published Protein Kinase Inhibitor Set
Details: purified firefly luciferase, luminescence inhibition; series mostly up to 57.5 µM
How it was run: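 Enzyme-level luminescence assay: compounds titrated (about 60uM down to 300pM) into substrate buffer (10uM ATP, 10uM D-luciferin, pH 7.5 Tris acetate with Mg, Tween-20, BSA), then 10nM firefly luciferase added; read after ~5 min.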
Potency is the fitted concentration of half-maximal effect.

Chain of Luciferin 4-monooxygenase (Photinus pyralis) (P08659 whole entry, looked up): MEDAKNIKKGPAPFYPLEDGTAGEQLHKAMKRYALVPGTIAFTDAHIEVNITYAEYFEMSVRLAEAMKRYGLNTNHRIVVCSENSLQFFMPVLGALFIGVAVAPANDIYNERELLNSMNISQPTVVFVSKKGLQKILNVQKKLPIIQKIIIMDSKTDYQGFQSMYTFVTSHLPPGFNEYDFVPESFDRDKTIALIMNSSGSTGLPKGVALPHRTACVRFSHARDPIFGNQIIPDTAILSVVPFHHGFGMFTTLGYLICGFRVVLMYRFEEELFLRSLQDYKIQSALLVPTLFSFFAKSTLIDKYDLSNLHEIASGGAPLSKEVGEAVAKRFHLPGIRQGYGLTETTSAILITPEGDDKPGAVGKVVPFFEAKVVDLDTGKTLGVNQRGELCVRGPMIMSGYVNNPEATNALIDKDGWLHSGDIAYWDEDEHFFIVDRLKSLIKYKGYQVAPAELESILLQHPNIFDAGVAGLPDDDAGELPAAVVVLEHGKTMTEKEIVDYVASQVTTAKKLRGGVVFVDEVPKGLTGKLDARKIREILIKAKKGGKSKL

Potency, active:
CN(c1ccc(NC(=O)Nc2c(Cl)cccc2Cl)cc1)c1ccnc(Nc2cccc(CS(C)(=O)=O)c2)n1 0.58 µM
COc1ccccc1Nc1ncc(-c2ccccc2)o1 1.03 µM
Cc1c2ccc(N(C)c3ccnc(Nc4cccc(S(N)(=O)=O)c4)n3)cc2nn1C 13 µM
N#Cc1c(NC(=O)c2ccccc2F)sc2c1CCCC2 0.819 µM
O=C(Nc1n[nH]c2cc(-c3ccccc3)ccc12)C1CC1 18.3 µM
CNC(=O)c1cncc(C=Cc2c(Cl)cccc2Cl)c1 16.3 µM

Potency, inactive:
O=C(Nc1n[nH]c2nc(-c3ccco3)ccc12)C1CC1
COc1ccc2ncnc(Nc3ccc(OCc4ccccc4)cc3)c2c1
CC(Oc1cc(-n2cnc3ccc(OCC4CCN(C)CC4)cc32)sc1C(N)=O)c1ccccc1Cl (stereo not drawn)
Fc1ccc(Oc2nccc(-c3c(-c4ccc(F)cc4)ncn3C3CCNCC3)n2)cc1
CCCN1CCC=C(c2ccc(Nc3nc(Nc4ccccc4C(N)=O)c4cc[nH]c4n3)c(C)c2)C1
Nc1nccc(-c2c(-c3ccc(F)cc3)ncn2CCCN2CCOCC2)n1
COc1ccc(-c2ccncc2)cc1C(N)=O
CCCN1CCC(c2ccc(Nc3nc(Nc4cc(F)ccc4C(N)=O)c4cc[nH]c4n3)c(OC)c2)CC1
O=C(O)c1ccc(Oc2nccc(-c3c(-c4ccc(F)cc4)ncn3C3CCNCC3)n2)cc1
Nc1ncnc2occ(-c3ccc(NC(=O)Nc4cccc(C(F)(F)F)c4)cc3)c12
Cc1nn(C)c2cc(N(C)c3ccnc(Nc4cccc(S(N)(=O)=O)c4)n3)ccc12
COc1cc2ncn(-c3cc(OCc4ccccc4Cl)c(C(N)=O)s3)c2cc1OC

Reference: PubChem BioAssay AID652016 (National Center for Advancing Translational Sciences (NCATS), 2013)
